Holding throughout (assay): NCI-60 one-dose screen, 48 h (100 = growth as untreated, 0 = no growth, -100 = all killed)
Holding throughout (conditions): 10 µM unless noted

Test [1] relates to HT29 colon.
The subject of test [2] is SNB-75 CNS.
Test [3] relates to SNB-19 CNS.
For test [4], the system named is U251 CNS.
Test [5] relates to PC-3 prostate.
Test [6] concerns SK-MEL-5 melanoma.
In test [7] the test system is UACC-62 melanoma.
Test [8] concerns SK-MEL-28 melanoma.
Test [9] has as its system SK-MEL-2 melanoma.
In test [10] the test system is LOX IMVI melanoma.

The text below walks through data of PubChem BioAssay (NCI).

The panel holds about 83,000 compounds, 20% with a hit somewhere; the sample as a whole holds those more often.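 48-hour exposure, single concentration, 96-well plates; percent growth endpoint where 0 means no net growth. Active: below 10.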 A number with no mark means an inactive call. Calls of active or inactive are those of the source.

For the compound `CC1SC(c2c(Cl)cccc2Cl)N(NC(=O)c2[nH]c3ccc(F)cc3c2-c2ccccc2)C1=O` (configuration not stated), the growth in test [1] was 34.8%; in [2] it was -53% (active); in [3], 37.4%; in test [4], 10.7%; in test [5], 32.2%; in test [6], 54.6%. The growth in [7] is 74.8%; in [8], 71.2%; in test [9], 72%.
Take `COc1cc(/C=C/C(=O)c2c(-c3ccc(Cl)cc3)nc3sc(C)nn23)cc(OC)c1OC`: the growth is 86.6% in [1]; 77.3% in [2]; 90.8% in test [3]; 76.4% in test [4]; 53.6% in test [5]; 20.9% in test [6]. Also, the growth in [10] is 61.6%; in test [8] it was 94%; in test [9], 44%.
As to `O=C(/C=C/c1cccnc1)NCCCCC1CCCN(C(=O)c2ccccc2)C1` (configuration not stated), the growth in test [1] is 32.8%; in [2], 87.7%; in test [3], 53.3%; in [4], 43.1%; in test [5], 47.5%; in test [6], 61.7%. The growth in [7] was 87.5%; in test [8], 73.1%; in test [9], 15.3%.
Turning to `COc1ccc(-c2csc(NC(=O)c3cc(O)c(O)c(O)c3)n2)cc1`, the growth in test [1] was 92.3%; in test [2], 58.8%; in test [3], 59.9%; in [4], 45.6%; in test [5], 68.4%; in test [6] it was 51%. Besides, the values for the growth in test [10], in [8] and in test [9] were 50.6%, 89.1% and 71.4%, respectively.
As to `COc1cc2c(c(OC)c1OC)-c1ccc(NN(C(=O)c3ccccc3)C(=O)c3ccccc3)c(=O)cc1[C@@H](NC(C)=O)CC2` (tested in a mixture with another compound), the growth in test [1] was 6.31% (active); in test [2], 27.7%; in [3], 49.1%; in test [4] it was 24.8%; in test [5], 40.9%; in [6], 20.2%. The growth in test [7] is 59.6%; in test [8], 52.9%; in test [9] it was 10.4%.
For `O=C(C(=O)N1CCOCC1)c1ccc(OC2OC(CO)C(O)C(O)C2O)cc1` (configuration not stated), the growth was 100% in test [1]; 89.5% in test [2]; 102% in test [3]; 105% in test [4]; 110% in [5]; 108% in test [6]. In addition, the growth in [7] is 103%; in test [8], 105%; in [9] it was 96.2%.
On to `C=C(C)[C@H]1CC/C(C)=C/CC[C@]2(C)O[C@H]2CC/C(C=O)=C\C1O` (some centres not stated), for which the growth was 98.2% in test [1]; 106% in [2]; 112% in [3]; 103% in test [4]; 122% in [5]; 94.8% in test [6]. For the same compound, the values for the growth in [10], in test [8] and in [9] were 98.1%, 115% and 1410%, respectively.
Regarding `O=C(Nc1nc(-c2ccccc2)cs1)c1cc(O)c(O)c(O)c1`, the growth is 80.8% in test [1]; 33.1% in test [2]; 41.5% in test [3]; 32.1% in test [4]; 58.8% in test [5]; 44.1% in test [6]. Also, the figures for the growth in [10], in test [8] and in [9] were 40.2%, 76.8% and 56.8%, respectively.
